This is an account of results in PubChem BioAssay AID651558 (National Center for Advancing Translational Sciences (NCATS), 2012).

Screen size: about 1,200 compounds; about 480 (40%) were called active. Roughly 29% stayed inconclusive and do not appear here. Calls come from the whole dose curve; as a rule, active = well fitted inhibition curve with a large enough effect; inconclusive = small, poorly fitted or top-dose-only effect; inactive = no such curve, though single readings can be large or run the other way. The list shows a part of the results.
Potency is the fitted concentration of half-maximal effect.

A short description of the experiment: qHTS Assay to Find Inhibitors of Chronic Active B-Cell Receptor Signaling: Hit Validation in Primary Screen. Note: nearly all actives have a fitted effect of over 75% in size. The following applies: ABC-DLBCL IkB-luc/CBR ratio luminescence, 4 h; series mostly up to 46.1 µM. The method in brief: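 Concentration series (3 nM to 46 uM) tested on TMD8 cells induced with doxycycline for 4 h. Filter-corrected green (IkBa fusion) over red (unfused) luciferase signal; Data were normalised to 10 uM MG-132 and untreated cell wells.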
Regarding `Cc1ccc(S(=O)(=O)Nc2cccc3ncccc23)s1`, the Potency is 4.61 µM (active).

Turning to `C=CCn1c(O)c(N=NC(=S)Nc2ccccc2C)c2cc(S(=O)(=O)N3CCOCC3)ccc21`, the Potency result was “inactive”. Turning to `CCN(CC)c1ccc2c(cc1=O)[C@@H](NC)CCc1cc(OC)c(OC)c(OC)c1-2`, the Potency was 5.8 µM (active). Turning to `CCOC(=O)C(C)Oc1cccc2c(=O)n(CC(=O)NCc3ccco3)ccc12` (stereo unspecified), the Potency was 18.4 µM (active). With `O=c1cc(-c2cccc(F)c2)[nH]c2ccccc12`, the Potency is 3.66 µM (active). For `CCOc1cc(/C=C(/C#N)C(=O)Nc2ccc(O)cc2)cc(Br)c1O` the value was 2.06 µM (active); for `Cc1ccc2[nH]c(-c3ccccc3)cc(=O)c2c1`, 5.17 µM (active); for `CC1=NN(C(N)=S)C(=O)C1N=Nc1ccc(F)cc1` (stereo unspecified), “inactive”. Take `CCOc1ncccc1C(=O)N1CCN(c2cccc(C)c2C)CC1`: the Potency was 5.8 µM (active).

For `COc1ccccc1-c1nnc2sc(-c3ccc(N(C)C)cc3)nn12`, the Potency is 1.16 µM (active). `Cc1cccc(NC(=S)N=Nc2c(O)n(C)c3ccc(S(=O)(=O)N4CCOCC4)cc23)c1`: the Potency result was “inactive”. For the molecule `CCc1ccc2oc(=O)cc(CN3CCCCC3C)c2c1` (stereo unspecified), the Potency entry was “inactive”. For `OCC1OC(n2cnc3c(NC4CCCCC4)ncnc32)C(O)C1O` (stereo unspecified) the value was 1.46 µM (active).

With `OC[C@H]1O[C@@H](n2cnc3c(NC4CCCC4)nc(Cl)nc32)[C@H](O)[C@@H]1O`, the Potency was 1.3 µM (active).

Take `COc1cc(-c2noc(C)c2-c2ccc(N(C)C)nc2)cc(OC)c1OC`: the Potency is 2.31 µM (active). In the case of `O=C(CSc1cccc[n+]1[O-])CSc1cccc[n+]1[O-]`, the Potency result was “inactive”. For `CC(/C=C/c1ccccc1)=N\NC(=S)NC(C)C` the value was “inactive”; for `CCc1cc2c(SCC(=O)NC3CC3)ncnc2s1`, “inactive”; for `COc1cc(SSc2cc(OC)cc([N+](=O)[O-])c2N)c(N)c([N+](=O)[O-])c1`, “inactive”. As for `CCOC(=O)COc1cccc2c(=O)n(CC(=O)NCc3ccccc3)ccc12`, the Potency result was “inactive”.

As for `Cn1c(=S)c2[nH]c(SCCN3CCCC3)nc2n(C)c1=O`, the Potency result is “inactive”. As for `CCC1CCCCN1C(=S)NC(=O)c1cccs1` (stereo unspecified), the entry is “inactive”; as for `CCCNc1ccc(C(=O)OCC)cc1[N+](=O)[O-]`, “inactive”. Turning to `COc1ccc(OC)c(Nc2c3c(nc4ccccc24)CCC3)c1`, the Potency is 14.6 µM (active).

With `COc1ccc(-c2csc(C3=C(O)CN(CCCN4CCCC4=O)C3=N)n2)cc1OC`, the Potency is 18.4 µM (active). Turning to `Cc1ccc(N(C)S(=O)(=O)c2ccc(-c3cnc(C4CC4)o3)cc2)cc1`, the Potency was 5.8 µM (active). On to `COc1cc(C(=O)NNC(=O)C2CC=CCC2C(=O)O)cc(OC)c1OC` (stereo unspecified), for which the Potency entry was “inactive”. On to `O=C(/C=C\c1ccccc1)Oc1cccc2cccnc12`, for which the Potency entry was “inactive”.

On to `COc1ccc(C(=O)c2ccc(N(C)C)cc2)c2ccccc12`, for which the Potency was 3.26 µM (active). As for `CC(C)n1c(SCC(=O)Nc2ccccc2)nc2c1c(=O)n(C)c(=O)n2C`, the figure is 18.4 µM (active); as for `C/C(=N\N1C(=O)c2ccccc2NC1c1ccco1)c1ccccc1O` (stereo unspecified), “inactive”; as for `O=C(OCC(O)CO)c1ccccc1Nc1ccnc2cc(Cl)ccc12` (stereo unspecified), 20.6 µM (active). As to `COc1ccc(CC2(CO)CCN(Cc3cccc4nccnc34)CC2)cc1`, the Potency result was “inactive”. For `COc1ccc(OC)c(C2CC(=O)Nc3n[nH]c(-c4ccccc4)c32)c1` (stereo unspecified) the value was “inactive”; for `O=C(CSc1nnnn1-c1ccccc1)Nc1nsc(-c2ccc(Cl)cc2)n1`, “inactive”. For `CC1=Nc2cc(C(=O)NCc3ccco3)ccc2Sc2ccc(C)cc21` the value was 1.84 µM (active). On to `C=CCn1c(SCc2c(C)noc2C)nc2ccccc2c1=O`, for which the Potency was 14.6 µM (active). Consider `CCc1ccc(NC(=O)CSc2nc(=O)n(CCCN3CCOCC3)c3c2CCCC3)cc1`, for which the Potency entry is “inactive”. Consider `CC1=C(C(=O)Nc2ccc(CC(=O)NCc3ccc(OC(C)C)cc3)cc2)SCCO1`, for which the Potency is 1.3 µM (active). As to `CCc1ccc(/C=N/NC(=O)c2cc(C3CC3)nc3ccccc23)s1`, the Potency was 16.4 µM (active).

Take `O=C(/C=C/c1cccc(Cl)c1)c1nc2ccccc2[nH]1`: the Potency was 20.6 µM (active). As to `C(=N\Nc1nc2ccccc2s1)/c1ccccn1`, the Potency is 14.6 µM (active). Regarding `O=C(Nc1nnc(SCc2ccc(F)cc2)s1)c1ccccn1`, the Potency entry was “inactive”. As for `CC(/C=N/NC(=O)c1cc(-c2ccc(Cl)cc2)nc2ccccc12)=C\c1ccco1`, the figure is 2.91 µM (active); as for `CCc1ccc(CCC(=O)Nc2ncc(Cc3ccccc3Cl)s2)o1`, 2.91 µM (active); as for `O=Cc1cc2ccccc2nc1SCc1ccc(Cl)c(Cl)c1`, “inactive”. Turning to `CCOc1ccc(N(CC(=O)Nc2ccccc2C)S(=O)(=O)c2c(C)noc2C)cc1`, the Potency was 14.6 µM (active). On to `CCCCN1C(=O)N(C)C2C1N(C)C(=O)N2CCCC` (stereo unspecified), for which the Potency result was “inactive”. In the case of `CCOc1ccc2c(c1)OC(c1ccc(OC)cc1)(C(F)(F)F)NC2=O` (stereo unspecified), the Potency was 11.6 µM (active). As for `COc1cc(OC)c(OC)cc1/C=C/C(=O)c1ccc(NS(=O)(=O)c2ccc(C)cc2)cc1`, the Potency was 13 µM (active). `COc1cc2c(cc1OC)-c1cc(NC3CCCCC3)nc(=O)n1CC2`: the Potency is 23.1 µM (active). As for `Cc1ccc(N=Nc2c(C)[nH]n(C(N)=S)c2=O)cc1`, the entry is “inactive”; as for `CCOc1ccc(C2=Nn3c(nnc3-c3ccccc3OC)SC2)cc1`, 0.0731 µM (active).

Turning to `CCOc1cc(-c2nnc(SCC(=O)NCc3ccccc3)nc2-c2ccc(OC)c(OCC)c2)ccc1OC`, the Potency was 2.59 µM (active). On to `Cc1ccccc1-c1nc2c3ccccc3nc(=S)n2[nH]1`, for which the Potency entry was “inactive”. As for `COc1cc(C(=O)N/N=C/C2CC=CCC2)cc(OC)c1OC` (stereo unspecified), the entry is “inactive”.

Regarding `OC(C#Cc1ccccn1)c1cccs1` (stereo unspecified), the Potency entry was “inactive”. For `CCC(C)NC(=O)c1ccccc1NC(=O)c1ccc(CSc2ccccc2)cc1` (stereo unspecified), the Potency result is “inactive”.

For the molecule `CCn1c2ccccc2c2cc(NC(=O)c3cc(OC)c(OC)c(OC)c3)ccc21`, the Potency was 0.731 µM (active). For the molecule `C[C@]12CC[C@H]3C(=CCc4cc(O)ccc43)[C@@H]1CCC2=O`, the Potency result was “inactive”.

As to `CSc1ccc(COC(=O)c2cc([N+](=O)[O-])ccc2N2CCOCC2)cc1`, the Potency was 0.58 µM (active). As to `COc1cc(-c2noc(C)c2C#Cc2ccc(N)cc2)cc(OC)c1OC`, the Potency is 2.91 µM (active). As for `CCO[C@H]1OC(C(=O)NCc2nc3ccccc3[nH]2)=C[C@@H](C2CC2)[C@@H]1CCCO`, the Potency was 18.4 µM (active). Turning to `CC(=O)Nc1ccc(S(=O)(=O)N2c3ccccc3C(C)=CC2(C)C)cc1`, the Potency was 4.11 µM (active).

As to `CCNC(=S)N/N=C(\C)c1ccc(Cl)s1`, the Potency result is “inactive”.

As for `C[C@]12CCC(=O)C=C1CC[C@@H]1[C@@H]2[C@@H](O)C[C@@]2(C)[C@H]1CC[C@]2(O)C(=O)CO`, the Potency result was “inactive”.

For `CCCCn1c(-c2csc(C(C)C)c2)n[nH]c1=S`, the Potency result was “inactive”. On to `Cc1nn(CCC(=O)NNC(=S)Nc2ccccc2)c(C)c1Br`, for which the Potency entry was “inactive”. Turning to `O=c1cc(-c2ccccc2)[nH]c2ccccc12`, the Potency is 11.6 µM (active). As to `CNCc1ccccc1Sc1ccc(O)c(O)c1`, the Potency is 23.1 µM (active). On to `CCOC(=O)c1[nH]c(C)c(C(=O)Nc2cc(Cl)ccc2C)c1C`, for which the Potency is 7.31 µM (active). For `COc1cc(C(=O)N/N=C/c2ccsc2C)cc(OC)c1OC` the value was 2.31 µM (active); for `COc1ccc(C(=O)c2cc([N+](=O)[O-])ccc2N2CCOCC2)cc1`, 2.06 µM (active); for `CCc1ccccc1NC(=S)N=Nc1c(O)n(C)c2ccc(S(=O)(=O)N3CCOCC3)cc12`, “inactive”.

As for `CCOc1ccc(N(CC(=O)Nc2ccccc2OCC)S(=O)(=O)c2c(C)noc2C)cc1`, the Potency was 2.91 µM (active).

In the case of `C=CCNC(=S)NN=C1CCCCCCC1`, the Potency result is “inactive”.

With `Cc1cccc(C)c1-n1c(C)cc(/C=N/NC(N)=S)c1C`, the Potency entry was “inactive”.

`COc1cc(C(=O)N2CCN(c3cc(Cl)ccc3Cl)CC2)cc(OC)c1OC`: the Potency is 1.16 µM (active). With `O=C(Oc1ccc(F)cc1C(=O)/C=C/c1cccs1)c1cccc([N+](=O)[O-])c1`, the Potency was 1.46 µM (active). As for `CC1(C)N=c2ccc([N+](=O)[O-])c(N)c2=[N+]1[O-]`, the entry is “inactive”; as for `CS(=O)(=O)C1=C(O)C(=O)N(c2ccccc2)C1c1ccccc1` (stereo unspecified), “inactive”; as for `O=C1N[C@H]2CC=C[C@H]2Nc2ccccc21`, “inactive”. On to `CC(C)(C)NC(=S)N/N=C/c1cccnc1`, for which the Potency result is “inactive”. Regarding `N#CC(C#N)=C(N)CSc1cccc[n+]1[O-]`, the Potency entry was “inactive”. In the case of `CCN(CC)S(=O)(=O)c1ccc(C(=O)NCCSc2c[nH]c3ccccc23)cc1`, the Potency result was “inactive”. With `Cc1cc(C)cc(NS(=O)(=O)c2ccc(-c3cnc(C4CC4)o3)cc2)c1`, the Potency is 2.06 µM (active). For `CCCSc1nc(C)c(C(C)=O)cc1C#N` the value was 16.4 µM (active); for `CC1CCCN(c2ccc([N+](=O)[O-])cc2C(=O)c2ccccc2)C1` (stereo unspecified), 3.26 µM (active); for `COc1cccc(N2CCN(C(=O)c3ccc(CS(=O)c4ccc(C)cc4)o3)CC2)c1` (stereo unspecified), 6.51 µM (active).

For the molecule `CCCC(=O)O[C@]1(C(=O)CO)CC[C@H]2[C@@H]3CCC4=CC(=O)CC[C@]4(C)[C@H]3[C@@H](O)C[C@@]21C`, the Potency entry was “inactive”. As to `CCc1ccc(CNC(=O)Cc2ccc(NC(=O)C3=C(C)OCCS3)cc2)cc1`, the Potency was 2.06 µM (active). For `Cc1c(C(=O)Oc2cccc3cccnc23)oc2ccccc12` the value was “inactive”; for `COCCOC(=O)c1[nH]c2c(c1C)C(=O)CC(c1ccccc1)C2` (stereo unspecified), “inactive”; for `COc1ccc(C2=NOC(C(=O)NCc3ccc(F)cc3)C2)cc1` (stereo unspecified), 18.4 µM (active). As to `CCOC(=O)C(C)Oc1cccc2c(=O)n(CC(=O)NCc3ccc(F)cc3)ccc12` (stereo unspecified), the Potency is 2.59 µM (active). Regarding `O=[N+]([O-])c1cc(O)c2ncccc2c1`, the Potency result was “inactive”.
